In PubChem BioAssay (Tox21) one finds Potency data, which are given here for 8 molecules.

SMILES strings stand for the structures. “And” between values parts separate entries of the source, which are not always exact repeats. Equal values may be shown once. More than one record can exist for a structure, and the calls need not agree. The source made the active and inactive calls. Unless noted, calls come from the whole dose curve; as a rule, active = well fitted curve in the direction sought with a large enough effect in the repeat runs; inconclusive = weak or mixed curves; inactive = no such curve, though single readings can be large; an effect the other way counts as inactive or inconclusive.

Assay [1] is described as follows: qHTS assay to identify small molecule antagonists of the glucocorticoid receptor (GR) signaling pathway - cell viability counter screen (AID 720693). Note: nearly all actives have a fitted effect of over 55% in size. Note: potency is the fitted concentration of half-maximal effect.
Assay [2] can be described thus: qHTS assay for identifying genotoxic compounds that show differential cytotoxicity against isogenic chicken DT40 cell lines with known DNA damage response pathways - wild type cell line (AID 743012). Note: nearly all actives have a fitted effect of over 60% in size. Note: potency is the fitted concentration of half-maximal effect. The essentials:
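Parental DNA repair-proficient DT40 cells, 300 per well, were pre-incubated ~0.5 h at 37 C/5% CO2, pin-dosed with compounds in DMSO, then incubated 40 h. Viability was read as CellTiter-Glo luminescence after 30 min at room temperature.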

Assay [3] is described as follows: qHTS assay for identifying genotoxic compounds that show differential cytotoxicity against isogenic chicken DT40 cell lines with known DNA damage response pathways - Rev3 mutant cell line (AID 743014). Note: nearly all actives have a fitted effect of over 55% in size. Note: potency is the fitted concentration of half-maximal effect.
The nature of assay [4]: qHTS assay for identifying genotoxic compounds that show differential cytotoxicity against isogenic chicken DT40 cell lines with known DNA damage response pathways - Rad54/Ku70 mutant cell line (AID 743015). Note: nearly all actives have a fitted effect of over 60% in size. Note: potency is the fitted concentration of half-maximal effect.
A short description of assay [5]: qHTS assay to identify small molecule antagonists of the androgen receptor (AR) signaling pathway - cell viability counter screen (AID 743033; note: nearly all actives have a fitted effect of over 45% in size; note: potency is the fitted concentration of half-maximal effect).
Assay [6] can be described thus: qHTS assay to identify small molecule antagonists of the thyroid receptor (TR) signaling pathway - cell viability counter screen (AID 743064). Note: potency is the fitted concentration of half-maximal effect; nearly all actives have a fitted effect of over 50% in size. The gist of the method:
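In rat pituitary GH3.TRE-Luc reporter cells co-exposed to compound and 1 nM T3 for 23.5 h, cytotoxicity was assessed with CellTiter-Fluor in the same wells, read by fluorescence.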

The target in assay [7] is Estrogen receptor (Homo sapiens) (UniProt P03372). Briefly: qHTS assay to identify small molecule antagonists of the estrogen receptor alpha (ER-alpha) signaling pathway (AID 743069; active = well fitted curve in the direction sought with a large enough effect in the signal ratio in the repeat runs, not every such curve was filed as active; inconclusive = weak or mixed curves, or effect the other way; inactive = no such curve, though single readings can be large or run the other way; the % refers to the signal ratio; note: potency is the fitted concentration of half-maximal effect). The essentials: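 Estradiol-stimulated ER-alpha-UAS-bla HEK293 cells, 18 hr compound exposure at 37C. LiveBLAzer B/G substrate, 2 hr RT, fluorescence read.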
Chain of Estrogen receptor (Homo sapiens) (P03372 whole entry, looked up): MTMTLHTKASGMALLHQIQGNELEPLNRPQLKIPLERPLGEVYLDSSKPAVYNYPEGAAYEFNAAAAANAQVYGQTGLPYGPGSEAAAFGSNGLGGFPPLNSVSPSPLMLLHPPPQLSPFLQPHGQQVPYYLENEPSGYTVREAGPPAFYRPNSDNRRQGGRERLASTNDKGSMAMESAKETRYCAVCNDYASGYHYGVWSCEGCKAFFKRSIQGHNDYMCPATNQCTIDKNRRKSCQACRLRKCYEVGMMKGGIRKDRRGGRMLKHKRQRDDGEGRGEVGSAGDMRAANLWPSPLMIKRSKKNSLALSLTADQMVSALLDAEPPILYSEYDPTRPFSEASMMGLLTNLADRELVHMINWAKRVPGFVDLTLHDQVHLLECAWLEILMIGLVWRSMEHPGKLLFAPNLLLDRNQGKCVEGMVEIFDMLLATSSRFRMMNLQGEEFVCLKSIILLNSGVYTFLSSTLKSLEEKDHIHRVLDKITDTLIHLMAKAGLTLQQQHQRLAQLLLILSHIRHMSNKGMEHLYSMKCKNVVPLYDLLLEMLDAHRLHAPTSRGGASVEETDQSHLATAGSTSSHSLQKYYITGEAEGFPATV
Assay [8] is described as follows: qHTS assay to identify small molecule antagonists of the estrogen receptor alpha (ER-alpha) signaling pathway - cell viability counter screen (AID 743074; calls by dose curve;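 note: HEK293 cells carrying ER-alpha-UAS-bla reporter stimulated with 17beta-estradiol; nearly all actives have a fitted effect of over 45% in size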).
Assay [9] concerns the target Estrogen receptor (Homo sapiens) (UniProt P03372). Briefly: qHTS assay to identify small molecule agonists of the estrogen receptor alpha (ER-alpha) signaling pathway (AID 743075; calls by dose curve).
For assay [10] the target is unchanged. The assay is described as follows: qHTS assay to identify small molecule agonists of the estrogen receptor alpha (ER-alpha) signaling pathway using the BG1 cell line (AID 743079). Note: nearly all actives have a fitted effect of over 20% in size. Note: potency is the fitted concentration of half-maximal effect. The note with it: BG1Luc4E2 cells, ERE-luciferase agonist, 22 h; activation: at 70.3 µM (top of the series).
Assay [11] is described as follows: qHTS assay to identify small molecule antagonists of the estrogen receptor alpha (ER-alpha) signaling pathway using the BG1 cell line (AID 743080; calls by dose curve;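 note: BG1 cells stimulated with 17beta-estradiol alongside compound; nearly all actives have a fitted effect of over 25% in size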). To be noted: BG1Luc4E2 ERE-luciferase antagonist mode, luminescence; activity change, negative = inhibition: at 70.3 µM (top of the series). The gist of the method:
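BG1-Luc-4E2 cells (endogenous full-length ER-alpha, stable 4×ERE-luciferase) were starved 5 days in phenol-red-free medium with 10% charcoal-stripped FBS, plated 24 h, then given compound plus 17beta-estradiol for 21.5 h at 37 C; ONE-Glo luminescence read after 30 min.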

A short description of assay [12]: qHTS assay to identify small molecule antagonists of the estrogen receptor alpha (ER-alpha) signaling pathway using the BG1 cell line - cell viability counter screen (AID 743081).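 Note: compound given together with 17beta-estradiol as the ER stimulus; nearly all actives have a fitted effect of over 45% in size.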 Note: potency is the fitted concentration of half-maximal effect.
The next assay addresses Aromatase (Homo sapiens) (UniProt P11511). Briefly: qHTS assay to identify aromatase inhibitors (AID 743083). Note: nearly all actives have a fitted effect of over 55% in size. Note: potency is the fitted concentration of half-maximal effect.
For assay [13], the target named is Androgen receptor (Homo sapiens) (UniProt P10275). Briefly: qHTS assay to identify small molecule agonists of the androgen receptor (AR) signaling pathway using the MDA cell line (AID 743040; note: nearly all actives have a fitted effect of over 20% in size). The essentials:
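Luminescence from ONE-Glo, read after 30 min at room temperature, reflects MMTV-driven luciferase in MDA-kb2 cells (AR- and GR-responsive). Treatment lasted 16 h at 37C, 0% CO2.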

For assay [14] the target is unchanged. Briefly: qHTS assay to identify small molecule antagonists of the androgen receptor (AR) signaling pathway using the MDA cell line (AID 743042; note: nearly all actives have a fitted effect of over 55% in size; note: potency is the fitted concentration of half-maximal effect). The gist of the method:
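MDA-kb2 cells (human breast carcinoma, stably carrying an MMTV-luciferase reporter responsive to AR and GR) were plated at 3,000 cells/well and preincubated 5 hr at 37C, then given compound plus R1881 agonist for 16 h. ONE-Glo luminescence was read.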

Assay [15] can be described thus: qHTS assay to identify small molecule antagonists of the thyroid receptor (TR) signaling pathway (AID 743065). The essentials:
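GH3.TRE-Luc rat pituitary cells carrying two TR response elements driving luciferase were plated for 4 h, given compound plus 1 nM T3 (final), and incubated 23.5 h at 37 C. ONE-Glo luminescence measured reporter inhibition; CellTiter-Fluor fluorescence tracked cytotoxicity.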

Assay [16] concerns thyroid hormone receptor (rat, GH3 cells). Briefly: qHTS assay to identify small molecule agonists of the thyroid receptor (TR) signaling pathway (AID 743066; calls by dose curve).
A short description of assay [17]: qHTS assay to identify small molecule antagonists of the androgen receptor (AR) signaling pathway using the MDA cell line - cell viability counter screen (AID 743041; note: nearly all actives have a fitted effect of over 45% in size). The essentials:
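Viability counter screen run alongside the AR antagonist reporter: cells seeded 5 h before compound, R1881 added, 16 h incubation at 37C without CO2, fluorescent CellTiter-Fluor signal quantified.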

Assay [18] concerns the target Androgen receptor (Homo sapiens) (UniProt P10275). The assay is described as follows: qHTS assay to identify small molecule antagonists of the androgen receptor (AR) signaling pathway (AID 743035; active = well fitted inhibition curve with a large enough effect in the signal ratio in the repeat runs, not every such curve was filed as active; inconclusive = weak or mixed curves, or effect the other way; inactive = no such curve, though single readings can be large or run the other way; the % refers to the signal ratio; note: potency is the fitted concentration of half-maximal effect). The gist of the method:
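HEK293 cells stably carrying a UAS-driven beta-lactamase reporter (AR-UAS-bla GripTite) were plated for 4 h at 37C, then given compound and the agonist R1881 and incubated 16 h. Reporter activity was read by LiveBLAzer B/G FRET fluorescence after 2 h at room temperature.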

Chain of Androgen receptor (Homo sapiens) (P10275 whole entry, looked up): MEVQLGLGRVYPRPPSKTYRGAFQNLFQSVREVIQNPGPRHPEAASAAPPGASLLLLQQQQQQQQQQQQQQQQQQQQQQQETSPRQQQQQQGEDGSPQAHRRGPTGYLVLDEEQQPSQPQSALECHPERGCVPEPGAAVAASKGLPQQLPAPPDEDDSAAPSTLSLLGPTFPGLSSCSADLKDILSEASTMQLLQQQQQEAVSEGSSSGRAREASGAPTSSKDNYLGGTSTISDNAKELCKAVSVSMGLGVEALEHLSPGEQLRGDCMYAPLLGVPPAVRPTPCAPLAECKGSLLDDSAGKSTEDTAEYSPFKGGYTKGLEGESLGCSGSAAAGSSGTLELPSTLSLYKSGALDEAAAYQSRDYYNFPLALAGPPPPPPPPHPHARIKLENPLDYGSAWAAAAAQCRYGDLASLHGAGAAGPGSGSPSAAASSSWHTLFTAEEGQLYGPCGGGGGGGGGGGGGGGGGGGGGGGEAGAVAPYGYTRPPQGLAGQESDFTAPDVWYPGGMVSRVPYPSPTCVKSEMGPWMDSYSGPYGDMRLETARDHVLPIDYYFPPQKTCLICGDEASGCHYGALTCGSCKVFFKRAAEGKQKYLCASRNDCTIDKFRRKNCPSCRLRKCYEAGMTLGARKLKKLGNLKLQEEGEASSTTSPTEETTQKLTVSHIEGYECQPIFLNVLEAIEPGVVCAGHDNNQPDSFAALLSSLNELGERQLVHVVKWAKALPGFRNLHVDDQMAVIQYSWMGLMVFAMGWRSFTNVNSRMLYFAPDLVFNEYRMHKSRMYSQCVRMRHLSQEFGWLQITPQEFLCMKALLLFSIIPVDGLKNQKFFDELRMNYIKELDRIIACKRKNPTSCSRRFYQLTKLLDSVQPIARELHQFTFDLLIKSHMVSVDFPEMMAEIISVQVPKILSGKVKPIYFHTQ
Chain of Aromatase (Homo sapiens) (P11511 whole entry, looked up): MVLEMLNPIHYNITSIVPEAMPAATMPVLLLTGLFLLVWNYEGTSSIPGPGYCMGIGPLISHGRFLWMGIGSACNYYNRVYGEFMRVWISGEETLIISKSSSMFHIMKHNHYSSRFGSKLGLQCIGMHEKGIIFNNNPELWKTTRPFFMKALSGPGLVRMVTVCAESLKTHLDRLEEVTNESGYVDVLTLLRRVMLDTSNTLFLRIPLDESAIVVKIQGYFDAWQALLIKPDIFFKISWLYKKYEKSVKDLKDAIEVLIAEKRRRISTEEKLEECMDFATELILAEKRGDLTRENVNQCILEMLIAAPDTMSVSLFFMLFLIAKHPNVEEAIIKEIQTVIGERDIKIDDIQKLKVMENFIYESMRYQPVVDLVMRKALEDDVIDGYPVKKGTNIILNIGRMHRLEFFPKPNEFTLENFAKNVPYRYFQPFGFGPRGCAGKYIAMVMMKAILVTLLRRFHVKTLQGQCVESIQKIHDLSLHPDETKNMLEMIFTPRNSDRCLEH

For the molecule `CO[C@H]1C=CO[C@@]2(C)Oc3c(C)c(O)c4c(O)c(cc(O)c4c3C2=O)NC(=O)/C(C)=C\C=C/[C@H](C)[C@H](O)[C@@H](C)[C@@H](O)[C@@H](C)[C@H](OC(C)=O)[C@@H]1C`, the Potency result in assay [1], in assay [7], in assay [8], in assay [9], in [10] and in assay [11] was “inactive” each time. The Potency entry was “inactive and 13.8 µM (active)” in [2]; “inactive and 6.91 µM (active)” in assay [3]; “inactive and 12.3 µM (active)” in assay [4]; “inactive and 49.3 µM (active)” in assay [5]; 48.9 µM (active) in assay [6]; “inactive and 34.6 µM (active)” in [12]. Further, the Potency entry with Aromatase (Homo sapiens) was “inactive and 21.8 µM (active)”.

As to `COc1cc(C=C2CCC/C(=C\c3ccc(O)c(OC)c3)C2=O)ccc1O`, the Potency in assay [1] is 23.9 µM (active); in assay [2] it was 8.41 µM (active); in [3], 11.9 µM (active); in assay [4], 9.44 µM (active); in [14], 21.1 µM (active); in assay [6] it was 7.5 µM (active). For the same molecule, the Potency is 6.68 µM (active) in assay [15], 15.1 µM [inconclusive] (active) in [7] and 21.1 µM (active) in the assay with Aromatase (Homo sapiens). The Potency entry in [13], in assay [9] and in assay [11] was “inactive” throughout.

`C=CC(=O)OCC(O)COc1ccccc1` (stereo unspecified): the Potency is 38.9 µM (active) in [1]; 24.3 µM (active) in [2]; 27.3 µM (active) in assay [3]; 30.6 µM (active) in [4]; 48.6 µM (active) in assay [15]; 68.6 µM (active) with Aromatase (Homo sapiens). Besides, the Potency entry in assay [16], in assay [8], in assay [9], in assay [10] and in assay [12] was “inactive” each time.

For `CCCCCCC(C)OC(=O)COc1nc(F)c(Cl)c(N)c1Cl` (stereo unspecified), the Potency result in [1], in assay [5], in [16], in assay [8] and in assay [12] was “inactive” in each case. The Potency in assay [2] is 43.3 µM (active); in [3], 38.6 µM (active); in assay [4] it was 38.6 µM (active).

Turning to `CCN(CC)CCSC(=O)C(c1ccccc1)c1ccccc1`, the Potency entry in [1], in assay [3], in [5], in assay [17], in assay [16] and in [8] was “inactive” throughout. Moreover, the Potency entry (in [9]; in assay [10]; in [12]; in the assay with Aromatase (Homo sapiens)) was “inactive” in each case. Also, the Potency in [2] and in [15] was 26.6 µM (active) throughout.

As to `COc1cc(C(C)C)c2c(c1)S(=O)(=O)N(COc1cc(=O)n3cccc(OCCN4CCCCC4)c3n1)C2=O`, the Potency entry in assay [1], in [13], in assay [17], in assay [16], in assay [8] and in assay [9] was “inactive” each time. Also, the Potency result in [10], in assay [11] and in assay [12] was “inactive” each time. Besides, the Potency in [2] is 13 µM (active); in [3] it was 16.4 µM (active); in assay [4] it was 13 µM (active); in assay [15], 13 µM (active).

Take `CCCCCCOc1ccc(O)cc1`: the Potency entry in [1], in assay [13], in assay [17], in assay [14], in [16] and in assay [9] was “inactive” each time. Further, the Potency entry in assay [12] is “inactive”. Also, the Potency in assay [2] was 6.11 µM (active); in assay [3], 5.45 µM (active); in [4], 7.7 µM (active); in [18], 24.5 µM (active); in assay [6], 12.2 µM (active); in assay [10], 8.63 µM (active).

Take `Clc1ccc(C(c2ccccc2Cl)C(Cl)Cl)cc1` (stereo unspecified): the Potency entry (in assay [1]; in assay [5]; in assay [16]; in [8]; in assay [12]; with Aromatase (Homo sapiens)) was “inactive” each time. The Potency is 23.7 µM (active) in assay [2]; 29.8 µM (active) and 48.6 µM (active) in [3]; 26.6 µM (active) and 43.3 µM (active) in [4].
